Records with an inconclusive call do not appear. Activity calls are given as the source filed them. The call rests on the fitted dose curve; in most records, active means well fitted cell-killing curve with a large enough effect in the repeat runs; inconclusive means weak or mixed curves, or effect the other way; inactive means flat fitted curve, though single readings scatter.
On the % scale 0 is the no-effect control and ±100 the full control effect; potency means the concentration at half of the fitted maximal effect.

The nature of this assay: cAMP Responsive Elements (CRE) small molecule antagonists, cell-based qHTS assay: qHTS cell viability counter screen (AID 2060913). Further: nearly all actives have a fitted effect of over 40% in size. To be noted: CRE-bla HEK293T viability, CellTiter-Glo luminescence, 5 h; series mostly up to 92.4 µM; viability change, negative = cytotoxic: at the top concentration. An outline of the steps: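 CRE-bla HEK293T cells (2,000/well, 18 h) given compound plus NKH477 0.25 uM final for 3 h at 37C; viability counter-screen by CellTiter-Glo luminescence in same wells after 30 min.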
A general note: Quantitative high-throughput screening tests each substance at several concentrations.
For `CCN(CC)Cc1nccn1-c1ccc([N+](=O)[O-])cc1C(=O)c1ccccc1Cl`, the “viability change, negative = cytotoxic” value was -2.21% [at 42.5 µM] (inactive). For the compound `CC(C)CC#N`, the “viability change, negative = cytotoxic” value was -10.6% (inactive).

As to `COc1ccc(C=O)cc1`, the Potency entry is “inactive”.

Regarding `O=[N+]([O-])c1cc(C(F)(F)F)c(Cl)c([N+](=O)[O-])c1Nc1ncc(C(F)(F)F)cc1Cl`, the Potency was 30.6 µM (active). As for `O=C(Cl)CCl`, the “viability change, negative = cytotoxic” value was -0.0556% (inactive). In the case of `[Cl-].[Cl-].[Sn+2]`, the “viability change, negative = cytotoxic” value is -12.1% (inactive). On to `CC(C)N(Cc1ccccc1)C(=O)C(C)(C)C`, for which the “viability change, negative = cytotoxic” value was -4.09% (inactive). For `O=Cc1ccco1`, the Potency result is “inactive”. As to `COCCC#N`, the “viability change, negative = cytotoxic” value is 9.59% (inactive). On to `C[N+](=O)[O-]`, for which the “viability change, negative = cytotoxic” value is 3.04% (inactive). In the case of `N#CC(Cl)Cl`, the “viability change, negative = cytotoxic” value was -7.91% (inactive). Consider `ClP(Cl)(Cl)(Cl)Cl`, for which the “viability change, negative = cytotoxic” value is -1.69% (inactive).

For `Cc1ncc(CNC(=O)N(CCCl)N=O)c(N)n1`, the “viability change, negative = cytotoxic” value is -5.65% [at 42.5 µM] (inactive). As to `CC1C(=O)C[C@]2(C(C)C)C[C@H]12` (stereo not given in full), the “viability change, negative = cytotoxic” value was 0.517% (inactive).

As to `CC(=O)[O-].CC(=O)[O-].O.O.[Cd+2]`, the Potency was 53.7 µM (active). Take `C/C=C/C=O`: the “viability change, negative = cytotoxic” value is -12.9% (inactive). Same read-out and setting: the figure for `CC(CC(C#N)(c1ccccc1)c1ccccc1)N(C)C` (stereo not given) is -2.24% (inactive). In the case of `CCOC(=O)c1ccccc1N`, the “viability change, negative = cytotoxic” value was 7.71% (inactive). For the compound `CNC(=O)O/N=C(/CSC)C(C)(C)C`, the “viability change, negative = cytotoxic” value is -9.81% (inactive). Regarding `CC(C)=CCOc1c2occc2cc2ccc(=O)oc12`, the “viability change, negative = cytotoxic” value was -0.113% [at 42.5 µM] (inactive). With `OCCSCSCCO`, the “viability change, negative = cytotoxic” value is -0.711% (inactive). As for `N#Cc1ccccc1N`, the “viability change, negative = cytotoxic” value was -10.8% (inactive).

In the case of `Cc1ccc(N)c(C)c1`, the Potency result was “inactive”. For `Cc1nc(N(C)C)nc(OC(=O)N(C)C)c1C`, the “viability change, negative = cytotoxic” value is 6.62% (inactive).

For the compound `[Cl-].[Cl-].[Cl-].[Yb+3]`, the “viability change, negative = cytotoxic” value was -2.94% (inactive).

With `CCOP(=O)(OCC)SCCSCC`, the Potency entry is “inactive”.

In the case of `CC(=O)[O-].CC(=O)[O-].CC(=O)[O-].[Sb+3]`, the viability change, negative = cytotoxic was 0.272% [at 3.27 µM] (inactive). Still for that read-out and setting: to `C[N+](C)(C)CCCl` belongs 6.54% (inactive); to `CCSC(=O)N(CC)C1CCCCC1`, 0.704% (inactive). `CC(C)(OOC(C)(C)c1ccccc1)c1ccccc1`: the Potency entry was “inactive”. Turning to `O=S(=O)(c1ccc(Cl)cc1)c1cc(Cl)c(Cl)cc1Cl`, the Potency entry is “inactive”. Consider `COC(=O)NC(=S)Nc1ccccc1NC(=S)NC(=O)OC`, for which the Potency result was “inactive”. For `CC(C)O.CC(C)O.OCCN(CCO)CCO.OCCN(CCO)CCO.[Ti]`, the “viability change, negative = cytotoxic” value was 2.61% (inactive).

As to `CN1COCN(Cc2cnc(Cl)s2)/C1=N\[N+](=O)[O-]`, the “viability change, negative = cytotoxic” value was -3.06% (inactive). Consider `Nc1ccc([N+](=O)[O-])cc1Cl`, for which the “viability change, negative = cytotoxic” value is 12.2% (inactive). With `CSC(C)(C)/C=N/O`, the “viability change, negative = cytotoxic” value was 9.97% (inactive). Consider `CCCCC(CC)COC(=O)c1ccc(C(=O)OCC(CC)CCCC)c(C(=O)OCC(CC)CCCC)c1` (stereo not given), for which the Potency entry is “inactive”. For the compound `c1ccc(Nc2ccc3ccccc3c2)cc1`, the Potency entry is “inactive”. On to `Cc1ccccc1[N+](=O)[O-]`, for which the Potency result is “inactive”. In the case of `N#Cc1cccc(C#N)c1`, the Potency entry was “inactive”.
